Experiment [1] can be described thus: AP1 Signaling Pathway (AID 357; active = well fitted curve in either direction with a large enough effect, not every such curve was filed as active;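 also: ME-180 reporter cells stimulated with EGF at its EC50 level; % is scaled to controls: 0 for no effect and ±100 for the full control effect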). Conditions: ME-180 AP-1-bla reporter, EGF-induced, beta-lactamase ratio, 5 h; at 7.69 µM (top of the series) unless noted. The gist of the method:
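First, ME-180 AP-1-bla cells were cultured overnight at 37 °C in low-serum Opti-MEM. Next, titrated compounds with EC50 EGF were incubated 5 hours. Finally, CCF4 was added for 2.5 hours and the 460/530 nm ratio recorded.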

Experiment [2] in a line: NFAT Signaling Pathway (AID 444; active = well fitted curve in either direction with a large enough effect, not every such curve was filed as active;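 also: carbachol stimulus at about its EC50 of 1 µM final; % is scaled to controls: 0 for no effect and ±100 for the full control effect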). Conditions: Jurkat NFAT-bla M1, carbachol, beta-lactamase ratio, 5 h; at 7.69 µM (top of the series) unless noted. The gist of the method: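 Jurkat cells with NFAT-driven β-lactamase reporter and co-expressed M1 receptor, stimulated with carbachol (final 1 uM, ~EC50), compound titration, 5 h at 37 °C. CCF4 loaded 1 h at RT; 460/530 nm ratio gave %activity and AC50.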

Experiment [3] concerns the target Glucocorticoid receptor (Homo sapiens) (UniProt P04150). As to the kind of experiment: GR-GFP Redistribution (AID 450;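 active = compounds whose dose series gives a full or clear partial fitted curve of increased nuclear translocation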; also: potency is read from the fitted curve at half-maximal effect). Particulars: U2OS GR-GFP nuclear translocation, laser cytometry, 2 h.
Experiment [4] shares this target. Kind of experiment: GR-EFC Redistribution (AID 451; calls by dose curve; also: potency is read from the fitted curve at half-maximal effect). Particulars: CHO-K1 GR-EFC translocation, beta-gal luminescence, 2 h. A digest of the protocol: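 CHO-K1 cells expressing nuclear EA and GR-ED fragments of b-gal; compounds titrated up to 46 uM final, 2 h at 37 C. GR nuclear translocation read as complemented b-gal luminescence after 1 h RT detection.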
In experiment [5] the target is Mitogen-activated protein kinase 10 (Mus musculus) (UniProt Q61831). As to the kind of experiment: JNK3 AlphaScreen Assay (AID 530; active = well fitted curve in either direction with a large enough effect, not every such curve was filed as active;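 also: kinase came from lysate of stimulated human HepG2 cells; signal reports phosphorylation of biotinylated GST-cJun 1-79 at Ser73 with 10 µM ATP; % is scaled to controls: 0 for no effect and ±100 for the full control effect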). The gist of the method:
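HepG2 lysate (IL-1b/TNFa pre-activated) + biotin-GST-cJun 1-79 + anti-pSer73 cJun; cpd titration, 15 min RT; ATP 10 uM start; Tris pH 7.6, MgCl2, DTT, vanadate; beads in EDTA buffer; AlphaScreen.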
On the technique in general: Bead proximity is the source of the signal in Alpha formats.

Experiment [6] has as its target 3',5'-cyclic-AMP phosphodiesterase 4B (Homo sapiens) (UniProt Q07343). Kind of experiment: qHTS Assay for Inhibitors of PDE-IV (AID 607; active = well fitted activation curve with a large enough effect in the main read-out, with a control signal flat, not every such curve was filed as active; also: % of control where 0% means no effect). A digest of the protocol: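 HEK293 ACTOne cells with CNG channel (1000/well), endogenous PDE4; membrane potential dye, compounds up to 22.9 uM final. Fluorescence Ex 535/Em 590; RO 20-1724 (100 uM final) as reference.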
For experiment [7], the target named is Guanine nucleotide-binding protein G(i) subunit alpha-1 (Homo sapiens) (UniProt P63096). Kind of experiment: qHTS Assay for Inhibitors of RGS12 GoLoco Motif Activity (Green Fluorophore) (AID 879).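 Also: 0% = labeled peptide with Gαi1 and full inhibition = labeled peptide alone without protein; negative values mean loss of peptide binding seen as reduced polarization.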 A digest of the protocol: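 A drop in FITC polarization marked displacement of the FITC-tagged RGS12 GoLoco peptide (10 nM) from Gαi1 (50 nM). Compounds were incubated 10 min at room temperature in Tris pH 7.5 buffer containing 150 mM NaCl, 0.1 mM GDP and 0.05% NP40; unlabeled peptide titration served as control.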
In general terms: In qHTS, concentration-response curves come from the screen itself.

Experiment [8] in a line: qHTS Assay for Identification of Small Molecule Agonists for Thrombopoietin (TPO) Signaling Pathway (AID 917). Also: % is scaled to controls: 0 for no effect and ±100 for the full control effect. The gist of the method:
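Quantitative HTS for pathway activators: compounds were pin-transferred onto IL-3-starved Ba/F3 cells expressing human TPO receptor, TPO was added at its EC50 (26 pM final), and after 24 hrs at 37 C reporter luciferase was measured.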

The target of experiment [9] is Muscarinic acetylcholine receptor M1 (Rattus norvegicus) (UniProt P08482). As to the kind of experiment: qHTS Assay for Antagonists of Acetylcholine Muscarinic M1 Receptor: Measurement of IP-One Response (AID 944). Also: nearly all actives have a fitted effect of over 75% in size. The gist of the method: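 Antagonism was measured as loss of carbachol-driven (EC80) IP1 accumulation in CHO cells carrying rat M1, using a homogeneous IP-One TR-FRET kit read at 620 and 665 nm.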

The target in experiment [10] is Pyruvate kinase (Leishmania mexicana) (UniProt Q27686). Kind of experiment: qHTS Validation Assay for Inhibitors of Leishmania Mexicana Pyruvate Kinase (AID 945).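 Also: 0% = DMSO only neutral control wells.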 A digest of the protocol: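 qHTS eight-point titrations against 0.2 nM LmPYK (E451W) in imidazole buffer pH 7.2 with 0.5 mM PEP, 0.1 mM ADP; 1 h, room temperature. Readout: PKLight luminescence, normalized to neutral DMSO wells.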

In experiment [11] the target is Pyruvate kinase PKM (Homo sapiens) (UniProt P14618). As to the kind of experiment: qHTS Assay for Activators of Human Muscle Pyruvate Kinase (AID 954; active = well fitted curve in the direction sought with a large enough effect, not every such curve was filed as active;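 also: 0% = uninhibited enzyme and -100% = no enzyme or full thiadiazolimine inhibition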). The gist of the method: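 Compound pinned into substrate mix (0.5 mM PEP, 0.1 mM ADP), then 0.1 nM PKM2 added; 1 h, RT. Stop/detection luciferase reagent added, luminescence read. Normalized to no-inhibition and no-enzyme or reference-inhibitor controls.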

Experiment [12] deals with Alpha-galactosidase A (Homo sapiens) (UniProt P06280). Kind of experiment: Counterscreen for Glucocerebrosidase Inhibitors: qHTS Assay for Human alpha-Galactosidase at pH 4.5 (AID 992). Also: 0% is about no effect. A digest of the protocol:
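Steps: enzyme (2 nM final), then compound across 0.7 nM to 77 uM, then 80 uM fluorogenic galactopyranoside substrate; incubate 20 min at room temperature; quench at pH 10; measure fluorescence at 365/440 nm.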
For orientation: Counterscreens check selectivity or assay interference.

The target in experiment [13] is alpha-glucosidase (Oryza sativa, rice) (UniProt Q653V4). As to the kind of experiment: Counterscreen for Glucocerebrosidase Inhibitors: qHTS Assay for Rice alpha-Glucosidase at pH 5.0 (AID 997).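 Also: 0% = full activity with enzyme and -100% = basal without enzyme.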 A digest of the protocol:
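Endpoint fluorogenic assay at pH 5.0: compounds (0.7 nM to 77 uM) titrated against 4 nM rice enzyme and 400 uM 4-MU-alpha-glucoside for 20 min at room temperature; NaOH/glycine stop, read ex 365/em 440 nm, Hill-fitted AC50.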

Experiment [14] concerns the target DNA dC->dU-editing enzyme APOBEC-3G (Homo sapiens) (UniProt Q9HC16). As to the kind of experiment: qHTS for inhibitors of Vif-A3G interactions: Validation (AID 588379). Also: 0% is about no effect. The gist of the method:
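Yellow fluorescence (Ex 488, Em 500-530) of Vif-coexpressing HeLa A3G-eYFP cells, scanned by Acumen cytometer, reports blocked A3G degradation. Cells plated at 700/well overnight at 37 deg C before compound addition, then a further overnight compound incubation at 37 deg C.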

Experiment [15] is described as follows: Primary qHTS for small molecule stabilizers of the endoplasmic reticulum resident proteome: Secreted ER Calcium Modulated Protein (SERCaMP) assay (AID 1508630). Also: % is scaled to controls: 0 for no effect and ±100 for the full control effect. The gist of the method:
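The SH-SY5Y reporter protocol was run at 3 concentrations up to 38.3 uM (primary) or 11 concentrations (follow-up): 16 h compound, 100 nM thapsigargin for 4 h, then extracellular luciferase luminescence.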

In experiment [16] the target is Cytochrome P450 1A2 (Homo sapiens) (UniProt P05177). As to the kind of experiment: p450-cyp1a2 (AID 410; calls by dose curve; also: potency is read from the fitted curve at half-maximal effect). A digest of the protocol: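 Read-out is luminescence from luciferin produced by CYP1A2 demethylation of Luciferin-ME (100uM, at Km). Detection reagent stopped the 60 min NADPH-dependent reaction; signals were normalized to 57 uM furafylline.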
For experiment [17], the target named is Cytochrome P450 3A4 (Homo sapiens) (UniProt P08684). As to the kind of experiment: qHTS Assay for Activators of Cytochrome P450 3A4 (AID 885). Also: nearly all actives have a fitted effect of over 65% in size. A digest of the protocol: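 Human CYP3A4 dealkylates Luciferin-PPXE to luciferin, which luciferase detection converts to light. Substrate was at its KM (25uM), buffer 200mM KPO4, reaction 60 min at RT.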
The nature of experiment [18]: Stat Signaling Pathway (AID 446; active = well fitted curve in either direction with a large enough effect, not every such curve was filed as active). Conditions: ME-180 (cervical carcinoma) SIE beta-lactamase reporter, IL-6 stimulated, 5 h; at 7.69 µM (top of the series) unless noted. The gist of the method:
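Normalization used AC90 stimulation (300 pM IL-6) and AC90 inhibition (125 nM pan-JAK inhibitor at 40 pM IL-6). The underlying signal is SIE-driven beta-lactamase in ME-180 cells after 5 h IL-6 exposure with compound.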

The target of experiment [19] is Cytochrome P450 2C9 (Homo sapiens) (UniProt P11712). As to the kind of experiment: qHTS Assay for Inhibitors and Substrates of Cytochrome P450 2C9 (AID 883). Also: % is scaled to controls: 0 for no effect and ±100 for the full control effect; nearly all actives have a fitted effect of over 60% in size. The gist of the method:
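10nM CYP2C9 + 100uM Luciferin-H (=KM), 25mM KPO4; cpd 10 min 37C; NADPH regen, 60 min 37C; stop/detect with P450 Glo-Buffer 20 min; luminescence. Norm. to 57uM sulphaphenazole as full inhibition.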

Experiment [20] concerns the target Ubiquitin carboxyl-terminal hydrolase 1 (Homo sapiens) (UniProt O94782). As to the kind of experiment: Inhibitors of USP1/UAF1: Pilot qHTS (AID 504865).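 Also: rhodamine fluorescence freed from ubiquitin-rhodamine substrate followed over time; top concentration of the series differs between compounds; % is scaled to controls: 0 for no effect and ±100 for the full control effect; nearly all actives have a fitted effect of over 35% in size.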 The gist of the method:
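Kinetic fluorescence assay: 1nM USP1/UAF1, 15 min compound preincubation, then 150nM Ub-Rho; 480/540 nm.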

Each structure is given as a SMILES string. Values without a mark were called inactive. Records with an inconclusive call do not appear. The source made the active and inactive calls. Unless noted, calls follow the shape of the dose curve; as a rule, active = well fitted curve in the direction sought with a large enough effect; inconclusive = small, poorly fitted or top-dose-only effect, or another doubt; inactive = no such curve, though single readings can be large; an effect the other way counts as inactive or inconclusive.

Glucocorticoid receptor (Homo sapiens), sequence (P04150 whole entry, looked up, the tested form may be a part): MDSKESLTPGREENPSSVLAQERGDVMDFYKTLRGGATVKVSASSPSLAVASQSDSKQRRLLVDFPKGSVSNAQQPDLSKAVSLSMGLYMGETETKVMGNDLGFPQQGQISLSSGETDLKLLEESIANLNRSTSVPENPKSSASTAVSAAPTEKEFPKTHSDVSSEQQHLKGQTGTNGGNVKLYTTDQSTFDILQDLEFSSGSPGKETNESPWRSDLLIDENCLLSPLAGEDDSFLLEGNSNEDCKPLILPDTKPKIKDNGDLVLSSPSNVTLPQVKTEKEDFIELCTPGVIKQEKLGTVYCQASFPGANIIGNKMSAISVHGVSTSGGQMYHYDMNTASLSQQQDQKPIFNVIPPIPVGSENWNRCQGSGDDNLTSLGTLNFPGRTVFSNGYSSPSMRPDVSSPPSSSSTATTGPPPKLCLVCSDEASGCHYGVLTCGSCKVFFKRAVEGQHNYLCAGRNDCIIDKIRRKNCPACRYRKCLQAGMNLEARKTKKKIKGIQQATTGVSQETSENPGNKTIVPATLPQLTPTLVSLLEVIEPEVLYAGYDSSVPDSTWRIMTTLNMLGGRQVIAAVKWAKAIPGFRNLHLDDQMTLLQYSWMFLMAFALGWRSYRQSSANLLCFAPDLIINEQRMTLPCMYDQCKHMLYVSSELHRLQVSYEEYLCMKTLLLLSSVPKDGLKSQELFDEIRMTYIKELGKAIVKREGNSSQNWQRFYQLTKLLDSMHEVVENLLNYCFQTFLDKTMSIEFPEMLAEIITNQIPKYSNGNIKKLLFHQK
3',5'-cyclic-AMP phosphodiesterase 4B (Homo sapiens), sequence (Q07343 whole entry, looked up): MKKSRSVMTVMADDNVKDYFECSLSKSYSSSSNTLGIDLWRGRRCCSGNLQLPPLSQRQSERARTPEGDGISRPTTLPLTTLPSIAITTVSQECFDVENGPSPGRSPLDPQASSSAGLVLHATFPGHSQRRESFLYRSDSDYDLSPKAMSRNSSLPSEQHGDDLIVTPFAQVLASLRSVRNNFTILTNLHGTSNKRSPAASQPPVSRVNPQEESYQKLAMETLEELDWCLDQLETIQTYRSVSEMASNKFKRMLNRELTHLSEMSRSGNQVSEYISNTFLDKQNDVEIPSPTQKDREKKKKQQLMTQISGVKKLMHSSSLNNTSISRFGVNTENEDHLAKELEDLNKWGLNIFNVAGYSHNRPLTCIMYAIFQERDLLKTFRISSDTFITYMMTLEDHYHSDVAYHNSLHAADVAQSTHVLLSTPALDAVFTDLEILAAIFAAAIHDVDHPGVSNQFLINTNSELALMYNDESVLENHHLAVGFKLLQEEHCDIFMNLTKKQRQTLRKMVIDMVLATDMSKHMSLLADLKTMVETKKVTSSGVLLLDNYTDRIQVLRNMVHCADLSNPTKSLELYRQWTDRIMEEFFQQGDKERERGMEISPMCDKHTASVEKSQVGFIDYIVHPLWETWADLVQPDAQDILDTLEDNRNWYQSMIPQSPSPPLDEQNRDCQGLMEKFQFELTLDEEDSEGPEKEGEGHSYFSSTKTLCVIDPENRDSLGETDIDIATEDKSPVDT
DNA dC->dU-editing enzyme APOBEC-3G (Homo sapiens), sequence (Q9HC16 whole entry, looked up): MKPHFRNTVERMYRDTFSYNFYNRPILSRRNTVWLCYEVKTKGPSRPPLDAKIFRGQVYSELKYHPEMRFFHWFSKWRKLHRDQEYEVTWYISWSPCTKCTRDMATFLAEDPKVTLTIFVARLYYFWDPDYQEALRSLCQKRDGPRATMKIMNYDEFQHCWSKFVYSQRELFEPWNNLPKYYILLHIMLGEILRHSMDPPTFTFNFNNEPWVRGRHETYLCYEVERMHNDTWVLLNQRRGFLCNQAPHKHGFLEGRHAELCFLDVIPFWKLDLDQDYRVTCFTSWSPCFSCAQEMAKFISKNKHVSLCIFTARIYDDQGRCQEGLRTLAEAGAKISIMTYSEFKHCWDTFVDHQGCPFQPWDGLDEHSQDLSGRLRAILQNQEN
Cytochrome P450 3A4 (Homo sapiens), sequence (P08684 whole entry, looked up): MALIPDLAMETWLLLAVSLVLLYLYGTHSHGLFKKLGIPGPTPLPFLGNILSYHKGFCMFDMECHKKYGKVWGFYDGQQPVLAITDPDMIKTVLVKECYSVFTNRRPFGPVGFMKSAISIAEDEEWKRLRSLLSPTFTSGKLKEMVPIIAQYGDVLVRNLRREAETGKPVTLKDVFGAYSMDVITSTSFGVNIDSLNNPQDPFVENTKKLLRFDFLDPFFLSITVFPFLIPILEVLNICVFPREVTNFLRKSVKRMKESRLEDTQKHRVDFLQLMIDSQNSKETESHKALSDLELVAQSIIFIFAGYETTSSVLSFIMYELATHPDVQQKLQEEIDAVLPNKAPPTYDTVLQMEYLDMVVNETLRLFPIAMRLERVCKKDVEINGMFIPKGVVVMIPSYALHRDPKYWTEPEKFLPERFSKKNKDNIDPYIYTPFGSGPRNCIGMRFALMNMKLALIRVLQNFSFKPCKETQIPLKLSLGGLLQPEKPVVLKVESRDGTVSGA
Cytochrome P450 1A2 (Homo sapiens), sequence (P05177 whole entry, looked up): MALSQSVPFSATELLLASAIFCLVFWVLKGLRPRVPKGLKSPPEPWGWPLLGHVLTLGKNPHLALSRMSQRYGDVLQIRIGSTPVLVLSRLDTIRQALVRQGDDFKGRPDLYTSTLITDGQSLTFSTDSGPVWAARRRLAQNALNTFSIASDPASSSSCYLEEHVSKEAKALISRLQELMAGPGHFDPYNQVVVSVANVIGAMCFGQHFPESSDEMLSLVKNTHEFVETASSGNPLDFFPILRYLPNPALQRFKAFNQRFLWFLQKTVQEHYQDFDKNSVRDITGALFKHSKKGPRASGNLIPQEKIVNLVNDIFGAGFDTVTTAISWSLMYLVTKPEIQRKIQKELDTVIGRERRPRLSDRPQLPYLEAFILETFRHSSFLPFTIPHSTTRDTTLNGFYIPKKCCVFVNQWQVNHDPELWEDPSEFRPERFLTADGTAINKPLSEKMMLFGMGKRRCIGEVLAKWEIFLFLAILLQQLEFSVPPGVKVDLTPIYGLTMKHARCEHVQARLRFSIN
Pyruvate kinase PKM (Homo sapiens), sequence (P14618 whole entry, looked up): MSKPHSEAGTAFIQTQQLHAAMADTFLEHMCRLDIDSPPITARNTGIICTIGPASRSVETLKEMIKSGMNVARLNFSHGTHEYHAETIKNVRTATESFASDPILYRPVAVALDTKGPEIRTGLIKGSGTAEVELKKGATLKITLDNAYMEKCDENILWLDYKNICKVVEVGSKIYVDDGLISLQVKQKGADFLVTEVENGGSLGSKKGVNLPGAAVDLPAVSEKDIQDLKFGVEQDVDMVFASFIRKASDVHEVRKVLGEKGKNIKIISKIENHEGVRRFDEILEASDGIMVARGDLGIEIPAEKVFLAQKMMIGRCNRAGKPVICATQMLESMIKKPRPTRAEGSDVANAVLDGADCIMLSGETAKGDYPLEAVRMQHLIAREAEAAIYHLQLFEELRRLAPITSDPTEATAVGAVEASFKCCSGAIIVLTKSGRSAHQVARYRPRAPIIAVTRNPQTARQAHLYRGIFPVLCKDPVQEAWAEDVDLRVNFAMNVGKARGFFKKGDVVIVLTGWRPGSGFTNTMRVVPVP
Guanine nucleotide-binding protein G(i) subunit alpha-1 (Homo sapiens), sequence (P63096 whole entry, looked up): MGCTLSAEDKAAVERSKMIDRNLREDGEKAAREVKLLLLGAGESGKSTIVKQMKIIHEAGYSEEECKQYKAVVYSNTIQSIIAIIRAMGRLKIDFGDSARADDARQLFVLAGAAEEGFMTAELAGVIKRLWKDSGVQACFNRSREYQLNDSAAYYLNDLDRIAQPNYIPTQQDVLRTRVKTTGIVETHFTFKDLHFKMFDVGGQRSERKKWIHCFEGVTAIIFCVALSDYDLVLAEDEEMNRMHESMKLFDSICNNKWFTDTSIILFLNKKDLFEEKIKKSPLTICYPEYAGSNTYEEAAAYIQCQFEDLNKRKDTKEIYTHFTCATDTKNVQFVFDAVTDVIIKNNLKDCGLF
Alpha-galactosidase A (Homo sapiens), sequence (P06280 whole entry, looked up): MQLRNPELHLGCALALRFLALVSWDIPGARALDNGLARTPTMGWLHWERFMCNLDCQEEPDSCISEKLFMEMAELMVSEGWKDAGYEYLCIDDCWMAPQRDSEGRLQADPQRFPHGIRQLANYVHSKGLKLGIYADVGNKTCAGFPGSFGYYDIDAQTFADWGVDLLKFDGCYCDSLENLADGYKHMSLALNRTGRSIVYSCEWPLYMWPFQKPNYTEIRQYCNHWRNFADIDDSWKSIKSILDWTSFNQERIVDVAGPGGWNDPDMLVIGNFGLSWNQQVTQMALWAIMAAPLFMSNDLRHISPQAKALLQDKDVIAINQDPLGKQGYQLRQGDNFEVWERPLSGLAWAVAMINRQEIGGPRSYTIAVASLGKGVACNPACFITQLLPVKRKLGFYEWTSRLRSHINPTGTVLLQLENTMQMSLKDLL
Pyruvate kinase (Leishmania mexicana), sequence (Q27686 2-499 E452W): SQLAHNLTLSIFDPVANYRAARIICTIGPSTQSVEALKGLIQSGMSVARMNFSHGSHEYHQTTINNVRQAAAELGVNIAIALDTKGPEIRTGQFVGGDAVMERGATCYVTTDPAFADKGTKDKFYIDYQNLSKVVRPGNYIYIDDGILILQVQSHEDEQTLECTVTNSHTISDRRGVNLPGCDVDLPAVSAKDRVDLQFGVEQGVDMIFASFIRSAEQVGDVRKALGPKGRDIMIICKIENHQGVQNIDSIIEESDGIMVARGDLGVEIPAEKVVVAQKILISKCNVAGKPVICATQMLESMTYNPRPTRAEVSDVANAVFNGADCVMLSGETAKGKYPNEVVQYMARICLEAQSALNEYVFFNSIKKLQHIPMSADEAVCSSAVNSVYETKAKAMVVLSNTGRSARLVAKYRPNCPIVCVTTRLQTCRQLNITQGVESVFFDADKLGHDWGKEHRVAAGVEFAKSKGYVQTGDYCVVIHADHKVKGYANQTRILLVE

Consider `Cn1cc(C(F)(F)F)nc1-c1ccc(OC[C@@H](O)CNCCOc2ccc(O)c(C(N)=O)c2)cc1`, for which the activity change, negative = inhibition in [1] was -8.84% [at 38 µM]; in experiment [2] it was -4.88% [at 38 µM]. Besides, the Potency in experiment [3] and in experiment [4] was > 46 µM each time. Also, the Potency result in [5], in experiment [6], in experiment [7] and in [9] was “inactive” throughout. Moreover, the outcome in [8], in experiment [10], in experiment [11], in [12], in [13] and in experiment [14] was inactive. Further, in experiment [15], the outcome was inactive.

As for `Oc1cc2c(c(Cl)c1O)CCNC[C@H]2c1ccccc1`, the activity change, negative = inhibition in experiment [1] was -21% [at 38 µM]; in [2], -20.4% [at 38 µM]. Further, the Potency entry in experiment [16], in experiment [5], in experiment [6], in experiment [7], in experiment [17] and in experiment [9] was “inactive” each time. Moreover, the Potency in experiment [3] and in experiment [4] was > 46 µM in each case. Further, the outcome in [10], in experiment [11], in experiment [12], in experiment [13], in [14] and in experiment [15] was inactive.

In the case of `COc1cccc(Cn2c(=O)c(C)nc3cnc(N4CCOCC4)nc32)c1`, the results for the activity change, negative = inhibition in [1] and in experiment [2] were -24.9% and 2.68%, respectively. Moreover, in experiment [18], the activity, negative = inhibition is -1.29%. For the same compound, the Potency was > 9.22 µM in [3] and > 46 µM in [4]. Also, the Potency entry in experiment [5] was “inactive”. Also, the outcome in experiment [15] was inactive.

In the case of `O=c1c(-c2cccs2)nc2cncnc2n1C1CC1`, the activity change, negative = inhibition in experiment [1] was 0.545%; in experiment [2] it was -2.79%. For the same compound, the Potency in [16] was 2.51 µM (active); in [3] it was > 9.22 µM; in [4] it was > 46 µM. Moreover, the activity, negative = inhibition in [18] is -5.35%. Further, the Potency entry in experiment [5] and in experiment [17] was “inactive” each time. The result in [15] was inactive.

For the compound `N[C@@H](C(=O)O)c1ccc(O)c(C(=O)O)c1`, the Potency result in experiment [16], in experiment [5], in experiment [6], in [19] and in experiment [20] was “inactive” each time. The Potency in [3] and in [4] was > 46 µM in each case. Further, the compound was called inactive in experiment [14] and in experiment [15].
